Screening results as filed in PubChem.
Pf growth 48h = inhibits P. falciparum growth in the first generation, 48 h. P. falciparum luciferase growth in erythrocytes, 48 h. Potency, µM (doses to about 28.7 µM), without a hit: top-dose activity change, negative = inhibition, most hits filed as inhibitors. hit rate 5.9% among 310,000; also: potency is read from the fitted curve at half-maximal effect; % is scaled to controls: 0 for no effect and ±100 for the full control effect
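Luciferase-expressing P. falciparum in infected erythrocytes (2% hematocrit, 0.1% parasitemia final) in RPMI 1640/0.5% Albumax were exposed to compound for 48 hours at 37 C, 5% CO2; growth read as luminescence.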
Cycloheximide cs = affects cycloheximide protein synthesis inhibition readout, counter-screen. max response, %. cell reporter, cycloheximide protein synthesis inhibition counterscreen. hit rate 12% among 300,000; in the data active = max response mostly above about 13%, no sharp cut-off; inactive = mostly below about 14%; also: read at 38.3 µM for the half of the compounds with a filed dose; 0% is about no effect
NS1 function inh = blocks influenza NS1 protein function | Potency, µM (series often up to 46.1 µM), for inactives: top-dose activity, positive = more growth | hit rate 0.4% among 270,000 | AID 2326; calls by dose curve; also: potency is read from the fitted curve at half-maximal effect; actives are rising curves; nearly all actives have a fitted effect of over 50% in size
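In this qHTS, NS1 from influenza A is expressed in budding yeast, where it slows growth. Cells are switched from glucose to 2% galactose medium (pH 6.0, -URA), treated with compound, and growth recovery is read at OD600.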
Shiga toxin inh = blocks Shiga toxin action in Vero cells. Vero cells, Shiga toxin protein synthesis inhibition reporter. inhibition, % at 38.7 µM. hit rate 9.2% among 290,000; in the data active = inhibition mostly above about 28%, no sharp cut-off; inactive = mostly below about 43%; also: 0% is about no effect
Sm TGR block = inhibitors of Schistosoma mansoni thioredoxin glutathione reductase; Potency, µM (series often up to 114 µM), inactives show at the highest dose activity change, negative = inhibition, most hits filed as inhibitors; purified TGR, DTNB reduction, TNB absorbance 405 nm; Q962Y6; hit rate 3% among 360,000; also: potency is read from the fitted curve at half-maximal effect; % is scaled to controls: 0 for no effect and ±100 for the full control effect; nearly all actives have a fitted effect of over 60% in size
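TGR 20 nM + NADPH 100 uM (dispensed conc.), cpd preinc 15 min RT; start with NADPH (500 uM addition) then DTNB (15 mM addition). Kinetic TNB absorbance, 405 nm filter. Four-parameter Hill fit across titration.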
Pf growth 96h = P. falciparum growth inhibition at 96 hours | Potency, µM (doses to about 28.7 µM), for inactives: top-dose activity change, negative = inhibition, hits mostly inhibitors | P. falciparum luciferase reporter growth, 96 h | AID 504834 | hit rate 6.9% among 320,000; also: potency is read from the fitted curve at half-maximal effect; % is scaled to controls: 0 for no effect and ±100 for the full control effect
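Two parasite generations (96 h, 37 C, 5% CO2) of compound exposure in infected erythrocytes (0.05% parasitemia, 2% hematocrit). Luciferase-reporter P. falciparum; decreased luminescence indicates inhibited growth, aimed at apicoplast-acting delayed death.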
* = called active by the depositor; ? = inconclusive; . = no result shown. Most compounds without a hit are left out; they make up all but 21% or so of the library. Unless noted, calls follow the shape of the dose curve; as a rule, active = well fitted curve in the direction sought with a large enough effect; inconclusive = small, poorly fitted or top-dose-only effect, or another doubt; inactive = no such curve, though single readings can be large; an effect the other way counts as inactive or inconclusive.

SMILES | Pf growth 48h | Cycloheximide cs | NS1 function inh | Shiga toxin inh | Sm TGR block | Pf growth 96h
Nc1c2c(nc3ccccc13)CCC2 | ? | -3 | -3% | 15 | -11% | 32%
O=C(NC(=S)NCCSc1ccccc1)c1cccnc1 | 53% | 27* | -5% | 37* | -35% | -25%
Cc1ccc(C)c(COc2coc(CN3CCN(C(=O)c4ccco4)CC3)cc2=O)c1 | 12µM* | . | . | . | -19% | ?
Cc1cc(C)c(C(CC(=O)c2cccs2)C(C#N)C#N)c(C)c1 (stereo not given) | 80% | 61* | -20% | 84* | -21% | 46%
N#CC1=C(N)Oc2cc(O)ccc2C1c1ccncc1 (stereo not given) | 0% | -1 | -6% | -20 | -29% | 9.3µM*
COc1ccc(CCNC(=O)COc2ccc(S(=O)(=O)NC3CCCCC3)cc2Cl)cc1 | 13µM* | 12 | 6% | -13 | 15% | ?
O=C(CNS(=O)(=O)c1cccs1)N1CCc2ccccc2C1 | 64% | 48* | -5% | 55* | 0% | 0%
COC(=O)c1ccc(C23CC4(C2)[C@H](CN(CC2CCCCC2)[C@@H]4c2ccccc2)C3c2ccc(Cl)nc2)cc1 (stereo not given in full) | 9.3µM* | 2 | 3% | 0 | -27% | 9.3µM*
COc1nc(-c2ccccc2)ccc1-c1noc(-c2ccco2)n1 | 99% | 34* | -9% | 71* | -2% | 11%
O=C(O)CCC(=O)CCC(=O)c1ccccc1 | 10% | -3 | 7% | -16 | 45µM* | ?
NC(=O)c1ccccc1Nc1nc2nc3ccccc3c(=O)n2cc1Br | 1% | 15* | 0% | 38* | -8% | 13%
CCOCCCNC(=O)CN1C(=O)COc2ccc(S(=O)(=O)N3CCOCC3)cc21 | 19% | -2 | -5% | -9 | 4% | 12%
O=C(O)c1cccc(Nc2nc(-c3cc4ccccc4oc3=O)cs2)c1 | 21% | 41* | 20% | 74* | -25% | 54%
CN1CCN(NC(=S)Nc2ccc(Oc3ccccc3)cc2)CC1 | -17% | -2 | -3% | -3 | ? | ?
CCC(C(=O)NC(C)(C)C)N(C(=O)Cn1nnc(-c2cccs2)n1)c1cnc2ccccc2c1 (stereo not given) | ? | 0 | -9% | -12 | 9% | 2%
c1ccc(CCNc2c3c(nc4ncnn24)CCC3)cc1 | 1.5µM* | 5 | 1% | 8 | -21% | -30%
CCOC(=O)c1ccc(NC(=O)CSc2nccn2Cc2ccc(OC)cc2)cc1 | . | . | . | . | 1% | .
C=CCNc1nc(Nc2ccc([N+](=O)[O-])cc2)nc(N2CCCC2)n1 | -24% | 26* | . | -11 | 7% | ?
O=[N+]([O-])c1cc(C(F)(F)F)cc([N+](=O)[O-])c1N1CCN(S(=O)(=O)c2ccccc2)CC1 | ? | -4 | 3% | -4 | -8% | 15µM*
COc1ccccc1NC(=O)N1c2ccccc2Sc2ccccc21 | . | . | . | . | 1% | .
CCOC(=O)C1CCN(S(=O)(=O)c2cccc(-c3cn4cc(Cl)ccc4n3)c2)CC1 | ? | 7 | 2% | 14 | -7% | .
CC(C)(C)CC(C)(C)c1ccc(O)c(C[N+](C)(C)[O-])c1 | . | . | -3% | . | . | .
C/C(=N\NC(=O)c1nnn(-c2nonc2N)c1-c1ccc2c(c1)OCO2)c1ccccc1 | ? | 1 | 20% | 3 | -5% | 15µM*
Clc1ccc(-c2noc(CN(Cc3ccccn3)CC3CCCO3)n2)cc1 (stereo not given) | 8% | 2 | -7% | -2 | -9% | ?
Oc1c(Br)cc(Br)cc1CNc1cnc2ccccc2c1 | ? | 7 | -30% | -5 | 13µM* | -17%
CCOC(=O)c1c(CN2CCCCC2)n(C)c2cc(Br)c(O)c(CN(C)C)c12 | . | -2 | -4% | 13 | -21% | 12µM*
COc1ccc(NS(=O)(=O)c2ccc(Oc3cccc(C(=O)O)c3)cc2)cc1 | 11% | -2 | 3% | -13 | 30% | ?
O=C(NC1CCCCC1)c1cc(S(=O)(=O)N2CCOCC2)c(Cl)cc1Cl | -9% | -2 | -11% | -3 | -1% | ?
O=C(O)Cn1cc(/C=C2\SC(=O)N(c3ccccc3)C2=O)c2ccccc21 | 0% | 16* | 6% | 32 | . | 18%
